Assay results reported in the supplement of paper PMC10849652.
Of roughly 8,800 targets only a part is listed; those with a hit were picked by preference. About 0.5% of all pairs of compound and target were hits. A number with no mark means an inactive call.

Legend:
Test in all cases: log2 fold change, soluble protein after heating vs DMSO (PISA); higher = thermal stabilisation; K562 lysate, 10 uM; active = over 0.2 and 3.5 SD of the protein, either way, in both replicates (recomputed)
[1] = compound: CS(=O)(=O)CCNCc1ccc(-c2ccc3ncnc(Nc4ccc(OCc5cccc(F)c5)c(Cl)c4)c3c2)o1 [lapatinib]
Method in brief: (§1)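 Log-two fold change in thermal stability relative to solvent controls is reported from duplicates. For each sample, crude K562 extract from dounce-homogenised pellets in PBS pH 7.4 with 1 mM MgCl2, at 1 mg/mL protein, was treated with 10 μM compound for 30 min. Aliquots heated for 3 min across 48°C-58°C were pooled, brought to 0.5% NP-40 at 4°C and cleared at 21,000xg for 90 min. The supernatant was quantified by TMTpro 16plex LC-MS/MS with channel sums equalised.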

[2] = compound: CS(=O)(=O)N1CCN(Cc2cc3nc(-c4cccc5[nH]ncc45)nc(N4CCOCC4)c3s2)CC1 [pictilisib]
Method in brief: as §1

[3] = compound: C[C@@H](Oc1cc(-c2cnn(C3CCNCC3)c2)cnc1N)c1c(Cl)ccc(F)c1Cl [crizotinib]
Method in brief: as §1

[4] = compound: C[C@H](C1=CC=C(C=C1)C(=O)NC2=C3C=CNC3=NC=C2)N
Method in brief: as §1

[5] = compound: C[C@H](Nc1ncnc2nc[nH]c12)c1cc2cccc(Cl)c2c(=O)n1-c1ccccc1 [duvelisib]
Method in brief: as §1

[6] = compound: Cc1cc(Nc2cc(CN3CCOCC3)c3nc(C)c(Cc4ccc(Cl)cc4F)n3n2)n[nH]1 [gandotinib]
Method in brief: as §1

[7] = compound: Cc1cc(Nc2cc(N3CCN(C)CC3)nc(Sc3ccc(NC(=O)C4CC4)cc3)n2)n[nH]1 [tozasertib]
Method in brief: as §1

[8] = compound: Cc1ccc(-n2nc(C(C)(C)C)cc2NC(=O)Nc2ccc(OCCN3CCOCC3)c3ccccc23)cc1 [doramapimod]
Method in brief: as §1

[9] = compound: Cc1ccc(NC(=O)c2ccc(CN3CC[C@H](N(C)C)C3)c(C(F)(F)F)c2)cc1Nc1nccc(-c2cncnc2)n1 [bafetinib]
Method in brief: as §1

[10] = compound: Cc1cccc(CC(=O)N2CCc3c2ccc(-c2cn(C)c4ncnc(N)c24)c3F)n1
Method in brief: as §1

Sequence of UniProt Q9UBD5 (Q9UBD5 whole entry, looked up): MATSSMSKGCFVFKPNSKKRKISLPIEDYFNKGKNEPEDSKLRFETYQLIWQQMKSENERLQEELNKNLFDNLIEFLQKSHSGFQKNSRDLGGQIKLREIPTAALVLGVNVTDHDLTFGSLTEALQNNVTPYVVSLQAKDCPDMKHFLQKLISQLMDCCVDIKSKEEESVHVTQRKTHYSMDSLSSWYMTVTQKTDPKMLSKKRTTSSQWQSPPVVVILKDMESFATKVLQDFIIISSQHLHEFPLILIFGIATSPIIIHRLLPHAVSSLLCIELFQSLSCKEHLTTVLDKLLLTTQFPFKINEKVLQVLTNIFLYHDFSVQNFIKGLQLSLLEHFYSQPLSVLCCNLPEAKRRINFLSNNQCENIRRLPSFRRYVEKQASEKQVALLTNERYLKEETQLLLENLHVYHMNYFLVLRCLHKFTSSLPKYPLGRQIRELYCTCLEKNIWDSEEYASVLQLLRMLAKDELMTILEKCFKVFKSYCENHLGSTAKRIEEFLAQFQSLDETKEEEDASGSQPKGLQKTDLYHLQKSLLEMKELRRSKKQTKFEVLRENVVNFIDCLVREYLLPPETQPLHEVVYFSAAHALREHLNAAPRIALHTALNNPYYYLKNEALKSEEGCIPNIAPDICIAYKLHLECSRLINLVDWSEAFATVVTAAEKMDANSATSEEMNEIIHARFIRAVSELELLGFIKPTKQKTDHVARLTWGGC
Sequence of UniProt P00480 (P00480 whole entry, looked up): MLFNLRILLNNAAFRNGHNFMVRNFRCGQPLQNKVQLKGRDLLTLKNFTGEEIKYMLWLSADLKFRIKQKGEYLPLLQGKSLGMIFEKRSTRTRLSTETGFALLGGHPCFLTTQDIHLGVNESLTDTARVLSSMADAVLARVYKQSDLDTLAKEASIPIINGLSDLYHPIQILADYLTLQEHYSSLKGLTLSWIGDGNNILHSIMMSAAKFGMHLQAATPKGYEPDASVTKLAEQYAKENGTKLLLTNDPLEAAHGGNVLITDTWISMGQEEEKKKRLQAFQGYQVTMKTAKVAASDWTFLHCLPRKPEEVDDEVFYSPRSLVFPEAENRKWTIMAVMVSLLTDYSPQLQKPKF
Sequence of UniProt P04150 (P04150 whole entry, looked up): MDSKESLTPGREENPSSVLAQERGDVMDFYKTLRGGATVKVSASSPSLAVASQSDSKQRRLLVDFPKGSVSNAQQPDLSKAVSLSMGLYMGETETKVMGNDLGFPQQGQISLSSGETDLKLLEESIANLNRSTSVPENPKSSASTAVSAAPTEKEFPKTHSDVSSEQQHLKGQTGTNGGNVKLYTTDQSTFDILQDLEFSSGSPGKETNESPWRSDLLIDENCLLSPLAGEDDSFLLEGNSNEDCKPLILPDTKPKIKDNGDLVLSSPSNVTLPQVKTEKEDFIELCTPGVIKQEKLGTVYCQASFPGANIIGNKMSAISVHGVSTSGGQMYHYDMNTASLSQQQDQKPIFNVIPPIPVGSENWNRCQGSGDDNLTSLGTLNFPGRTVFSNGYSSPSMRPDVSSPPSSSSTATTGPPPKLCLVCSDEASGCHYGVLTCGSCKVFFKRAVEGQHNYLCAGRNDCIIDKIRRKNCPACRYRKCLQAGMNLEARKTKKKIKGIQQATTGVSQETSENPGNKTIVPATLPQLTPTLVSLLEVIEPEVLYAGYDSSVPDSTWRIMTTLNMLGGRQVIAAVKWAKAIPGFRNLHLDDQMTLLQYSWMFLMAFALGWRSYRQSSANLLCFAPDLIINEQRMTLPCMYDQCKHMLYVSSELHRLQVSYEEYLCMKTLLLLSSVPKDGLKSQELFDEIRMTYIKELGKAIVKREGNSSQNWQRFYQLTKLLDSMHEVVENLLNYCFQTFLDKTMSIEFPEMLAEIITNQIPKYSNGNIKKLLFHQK
Sequence of UniProt P13533 (P13533 whole entry, looked up): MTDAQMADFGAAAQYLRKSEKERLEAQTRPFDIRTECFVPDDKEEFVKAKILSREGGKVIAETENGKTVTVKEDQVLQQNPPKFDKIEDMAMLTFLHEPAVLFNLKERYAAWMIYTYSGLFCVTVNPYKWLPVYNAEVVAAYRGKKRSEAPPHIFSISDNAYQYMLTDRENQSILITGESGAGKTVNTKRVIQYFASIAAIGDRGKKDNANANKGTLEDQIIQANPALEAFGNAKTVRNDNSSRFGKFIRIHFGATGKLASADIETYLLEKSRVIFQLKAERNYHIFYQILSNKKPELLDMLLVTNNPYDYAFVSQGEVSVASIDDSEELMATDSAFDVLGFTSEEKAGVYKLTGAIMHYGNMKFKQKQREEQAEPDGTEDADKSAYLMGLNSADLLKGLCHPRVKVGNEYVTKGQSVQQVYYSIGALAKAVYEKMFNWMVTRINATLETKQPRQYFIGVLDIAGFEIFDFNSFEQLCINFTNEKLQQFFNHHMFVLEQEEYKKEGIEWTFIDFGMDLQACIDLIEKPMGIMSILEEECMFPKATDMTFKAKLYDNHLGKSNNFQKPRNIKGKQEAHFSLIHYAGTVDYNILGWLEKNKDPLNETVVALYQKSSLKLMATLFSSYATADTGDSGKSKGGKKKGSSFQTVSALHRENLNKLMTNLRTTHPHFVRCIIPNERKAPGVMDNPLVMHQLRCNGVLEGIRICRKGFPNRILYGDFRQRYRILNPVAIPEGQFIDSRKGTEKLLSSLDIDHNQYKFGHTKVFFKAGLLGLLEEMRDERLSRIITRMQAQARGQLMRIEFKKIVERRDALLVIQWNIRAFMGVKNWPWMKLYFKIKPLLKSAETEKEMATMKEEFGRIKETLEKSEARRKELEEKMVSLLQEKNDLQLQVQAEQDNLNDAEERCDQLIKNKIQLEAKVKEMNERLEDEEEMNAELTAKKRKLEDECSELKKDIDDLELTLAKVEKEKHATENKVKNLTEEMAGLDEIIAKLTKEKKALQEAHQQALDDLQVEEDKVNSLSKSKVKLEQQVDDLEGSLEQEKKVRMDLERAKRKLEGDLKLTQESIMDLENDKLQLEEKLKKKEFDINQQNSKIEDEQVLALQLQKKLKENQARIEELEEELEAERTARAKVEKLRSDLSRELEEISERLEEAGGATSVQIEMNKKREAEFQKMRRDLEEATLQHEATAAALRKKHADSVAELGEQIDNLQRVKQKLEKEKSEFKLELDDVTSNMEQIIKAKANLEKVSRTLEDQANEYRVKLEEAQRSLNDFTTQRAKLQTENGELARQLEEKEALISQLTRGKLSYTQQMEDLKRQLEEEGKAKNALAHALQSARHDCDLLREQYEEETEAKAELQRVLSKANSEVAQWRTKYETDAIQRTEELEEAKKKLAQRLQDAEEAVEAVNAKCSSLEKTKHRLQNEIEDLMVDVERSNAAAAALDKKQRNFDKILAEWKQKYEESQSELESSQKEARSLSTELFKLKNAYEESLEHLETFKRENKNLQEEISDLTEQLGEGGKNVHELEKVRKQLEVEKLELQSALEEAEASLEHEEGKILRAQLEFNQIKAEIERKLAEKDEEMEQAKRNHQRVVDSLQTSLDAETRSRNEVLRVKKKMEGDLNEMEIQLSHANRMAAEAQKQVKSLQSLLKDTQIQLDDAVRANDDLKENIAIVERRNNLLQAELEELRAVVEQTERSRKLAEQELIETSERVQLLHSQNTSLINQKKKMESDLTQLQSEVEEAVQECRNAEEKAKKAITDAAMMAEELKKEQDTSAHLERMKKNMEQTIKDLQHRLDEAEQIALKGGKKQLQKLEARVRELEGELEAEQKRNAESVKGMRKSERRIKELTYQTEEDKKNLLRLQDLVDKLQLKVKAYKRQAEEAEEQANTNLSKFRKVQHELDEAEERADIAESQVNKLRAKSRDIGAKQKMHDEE
Sequence of UniProt O15294 (O15294 whole entry, looked up): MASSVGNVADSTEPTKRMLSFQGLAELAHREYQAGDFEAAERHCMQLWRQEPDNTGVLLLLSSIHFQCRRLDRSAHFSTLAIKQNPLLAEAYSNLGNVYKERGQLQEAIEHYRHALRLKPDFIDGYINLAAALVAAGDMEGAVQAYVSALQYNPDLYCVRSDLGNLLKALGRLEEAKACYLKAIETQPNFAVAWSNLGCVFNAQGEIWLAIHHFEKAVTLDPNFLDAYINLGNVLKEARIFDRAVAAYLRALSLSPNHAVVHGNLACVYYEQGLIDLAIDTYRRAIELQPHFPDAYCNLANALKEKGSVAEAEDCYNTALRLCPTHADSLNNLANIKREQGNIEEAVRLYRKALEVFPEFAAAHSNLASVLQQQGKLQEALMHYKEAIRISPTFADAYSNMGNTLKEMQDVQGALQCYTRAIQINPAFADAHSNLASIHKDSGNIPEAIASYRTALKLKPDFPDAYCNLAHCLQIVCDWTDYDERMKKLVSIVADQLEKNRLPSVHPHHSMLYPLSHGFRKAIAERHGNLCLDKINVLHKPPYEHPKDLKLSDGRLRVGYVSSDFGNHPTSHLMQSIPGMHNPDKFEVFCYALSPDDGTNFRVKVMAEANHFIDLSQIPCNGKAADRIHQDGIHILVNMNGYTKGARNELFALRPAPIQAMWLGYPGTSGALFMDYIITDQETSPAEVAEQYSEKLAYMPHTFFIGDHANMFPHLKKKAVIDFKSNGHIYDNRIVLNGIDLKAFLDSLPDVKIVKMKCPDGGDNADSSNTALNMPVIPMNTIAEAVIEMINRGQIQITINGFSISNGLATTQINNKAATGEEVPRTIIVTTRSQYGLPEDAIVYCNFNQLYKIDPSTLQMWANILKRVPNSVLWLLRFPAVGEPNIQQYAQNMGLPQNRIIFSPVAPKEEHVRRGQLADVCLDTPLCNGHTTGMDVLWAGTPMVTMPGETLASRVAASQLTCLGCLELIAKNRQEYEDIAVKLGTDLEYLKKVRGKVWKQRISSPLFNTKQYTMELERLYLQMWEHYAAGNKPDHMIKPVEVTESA
Sequence of UniProt P84157 (P84157 whole entry, looked up): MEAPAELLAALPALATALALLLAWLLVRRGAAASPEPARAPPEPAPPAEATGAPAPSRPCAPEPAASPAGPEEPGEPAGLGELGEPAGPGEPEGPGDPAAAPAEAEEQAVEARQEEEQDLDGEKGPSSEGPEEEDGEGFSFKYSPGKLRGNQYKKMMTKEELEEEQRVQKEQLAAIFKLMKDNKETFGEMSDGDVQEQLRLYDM

Target	log2 fold change [1]	log2 fold change [2]	log2 fold change [3]	log2 fold change [4]	log2 fold change [5]	log2 fold change [6]	log2 fold change [7]	log2 fold change [8]	log2 fold change [9]	log2 fold change [10]
NACC1 (UniProt Q96RE7)	-0.032	0.034	0.01	-0.066	-0.002	0.006	-0.015	-0.011	-0.078	0.044
NNMT (UniProt P40261)	-0.017	0.037	-0.065	-0.072	0.066	0.015	0	0.013	-0.066	-0.001
NEBL isoform 2 (UniProt O76041)	0.003	0.044	0.059	-0.135	-0.046	0.094	-0.018	-0.018	0.105	0.073
OSGEP (UniProt Q9NPF4)	-0.011	-0.025	-0.006	-0.07	-0.037	-0.024	0.043	-0.035	-0.008	0.033
NPM3 (UniProt O75607)	0.087	0.053	-0.02	-0.201	0.014	0.068	-0.036	0.027	0.04	0.164
OGT (UniProt O15294)	-0.006	-0.038	-0.038	-0.016	-0.016	-0.086	0.016	0.009	-0.011	-0.029
OGFOD2 (UniProt Q6N063)	0.034	-0.031	-0.017	-0.029	0.045	-0.016	0.019	-0.013	-0.09	0.032
MTMR6 (UniProt Q9Y217)	0.017	0.025	-0.037	0.071	0.02	-0.024	0.014	0.056	0.001	-0.113
NUB1 (UniProt Q9Y5A7)	-0.002	-0.022	0.012	0.009	-0.004	0.011	0.027	-0.023	-0.047	-0.002
MTCH2 (UniProt Q9Y6C9)	-0.023	-0.018	-0.059	-0.144	-0.011	0.142	-0.028	0.024	-0.04	0.022
NIPSNAP3A (UniProt Q9UFN0)	-0.007	-0.031	0.021	0.466 (active)	0.03	-0.197	-0.011	-0.029	0.061	-0.276 (active)
PARG (UniProt Q86W56)	0.017	-0.035	-0.058	0.047	-0.02	-0.065	-0.033	0.005	-0.004	-0.01
OTC (UniProt P00480)	-0.118	-0.026	-0.273	-4.33 (active)	0.159	-0.003	0.161	0.168	-0.412	0.377
MYOM1 (UniProt P52179)	0.099	0.009	0.054	-0.082	-0.02	0.065	-0.137	-0.436	-0.252	0.05
OSBP2 (UniProt Q969R2)	0.003	0.024	-0.074	-0.666 (active)	0.116	0.194	-0.028	0.018	-0.037	0.23
OSBPL3 isoform 2 (UniProt Q9H4L5)	0.073	-0.039	0.014	-0.045	0.03	-0.052	-0.005	0.107	0.269	0.035
NARS2 (UniProt Q96I59)	0.039	-0.132	-0.034	0.039	-0.002	-0.058	0.013	-0.01	-0.053	0.024
NDUFA4 (UniProt O00483)	0.124	0.017	0.02	0.009	0.059	-0.294 (active)	-0.01	0.02	0	-0.026
PAK1 (UniProt Q13153)	-0.037	-0.034	0.019	-0.117	0.044	-0.011	-0.02	-0.035	0.002	-0.005

Target	log2 fold change [1]	log2 fold change [2]	log2 fold change [3]	log2 fold change [4]	log2 fold change [5]	log2 fold change [6]	log2 fold change [7]	log2 fold change [8]	log2 fold change [9]	log2 fold change [10]
MTA1 (UniProt Q13330)	-0.002	0	-0.008	0.001	-0.059	-0.067	-0.002	-0.009	0.023	0.017
NADK2 (UniProt Q4G0N4)	0.02	-0.028	-0.005	-0.04	0.03	0.004	0.012	-0.002	0.01	0.017
NUDT6 (UniProt P53370)	–	–	0.051	–	-0.034	–	0.132	-0.073	–	–
NAA16 (UniProt Q6N069)	0.048	-0.108	–	–	0.029	–	-0.016	–	0.022	–
P2RY1 (UniProt P47900)	-0.091	-0.444 (active)	–	-0.02	0.092	0.012	0.1	–	0.021	0.007
MT-ATP8 (UniProt P03928)	0.024	-0.002	-0.121	0.402 (active)	–	-0.054	-0.078	0.011	-0.087	-0.107
PAPOLG (UniProt Q9BWT3)	–	–	-0.139	-0.026	0.02	-0.002	-0.027	0.017	–	0.067
NR2F2 (UniProt P24468)	0.06	0.072	-0.022	-0.163	-0.046	-0.153	–	-0.005	0.037	-0.023
NCAPG (UniProt Q9BPX3)	-0.029	0	-0.074	-0.028	-0.007	-0.094	-0.011	0.026	-0.035	0.011
MYBL2 (UniProt P10244)	–	–	-0.018	0.181	-0.011	-0.286	0.001	0.017	–	-0.184
NR3C1 isoform 3 (UniProt P04150)	–	-0.26	0.012	0.057	0.046	-0.091	0.012	-0.005	-0.027	0.073
NTMT1 (UniProt Q9BV86)	-0.008	-0.008	-0.009	0.079	-0.026	-0.113	-0.041	0.025	0.025	-0.045
MYO10 (UniProt Q9HD67)	–	0.076	-0.042	0.696 (active)	–	-0.016	–	-0.321	-0.456	-0.029
MYO1C (UniProt O00159)	-0.078	0.007	-0.09	0.027	0.075	-0.036	0.014	0.065	0.068	-0.023
NSUN7 (UniProt Q8NE18)	-0.094	-0.001	-0.374	-0.039	–	0.022	0.152	0.045	0.285	0.125
NUDT5 (UniProt C9JYY9)	–	–	–	–	–	–	0.004	–	–	–
NUMB isoform 2 (UniProt P49757)	–	–	–	–	0.023	–	–	–	–	–
NFAT5 isoform 4 (UniProt O94916)	–	-0.138	-0.028	–	–	–	–	-0.158	-0.053	–
ORC3 (UniProt Q9UBD5)	0.213	–	–	0.129	–	-0.311	–	–	–	0.082

Target	log2 fold change [1]	log2 fold change [2]	log2 fold change [3]	log2 fold change [4]	log2 fold change [5]	log2 fold change [6]	log2 fold change [7]	log2 fold change [8]	log2 fold change [9]	log2 fold change [10]
OSBPL1A (UniProt Q9BXW6)	-0.035	-0.051	-0.014	-0.079	0.072	0.069	–	0.019	-0.077	0.102
PARD3B (UniProt Q8TEW8)	–	–	–	-0.197	0.024	0.074	–	–	–	0.042
NUB1 isoform 2 (UniProt Q9Y5A7)	–	–	0.015	–	–	–	–	0.063	–	–
NPLOC4 (UniProt I3L3I1)	–	0.145	-0.53	–	0.038	–	-0.216	-0.002	-0.214	–
MYLK (UniProt Q15746)	-0.006	0.015	0.082	-0.181	–	0.033	0.114	0.611 (active)	0.712 (active)	-0.047
ORC1 (UniProt Q13415)	–	–	–	–	–	–	0.023	–	–	–
MYH6 (UniProt P13533)	-0.111	-1.52 (active)	-0.097	–	–	–	0.009	-0.245	-0.132	–
NEXN (UniProt Q0ZGT2)	0.066	-0.137	–	-0.239	-0.088	0.172	-0.237	–	0.043	0.198
NSA2 (UniProt O95478)	0.014	-0.088	–	-0.036	-0.055	0.159	-0.086	–	0.064	0.221
NCAPD3 (UniProt P42695)	-0.015	-0.009	-0.065	-0.013	-0.004	-0.099	-0.013	0.02	-0.024	0.047
PAGE2B (UniProt Q5JRK9)	0.216	–	0.051	0.267	0.011	-0.115	-0.017	0.025	–	-0.097
NOB1 (UniProt Q9ULX3)	0.027	0.01	-0.019	0.283 (active)	-0.033	-0.084	0.011	-0.023	-0.041	-0.048
MXRA7 (UniProt P84157)	-0.039	–	0.103	-0.149	0.056	-0.008	-0.05	0.041	–	0.096
NRIP1 (UniProt P48552)	-0.052	-0.007	-0.155	-0.396	-0.014	0.407	–	0.048	-0.07	0.26
NUDT4 (UniProt Q9NZJ9)	-0.01	-0.055	0.032	0.166	-0.039	-0.188	-0.022	-0.076	0.117	-0.304 (active)
NOCT (UniProt Q9UK39)	-0.025	–	0.024	–	0.039	–	0.111	0.063	–	–
NUDT5 (UniProt Q9UKK9)	0.003	-0.036	0.007	-0.299 (active)	0.051	0.211	-0.018	-0.015	-0.016	0.212
MYO9A isoform 4 (UniProt B2RTY4)	-0.027	0.022	-0.03	-0.014	-0.019	-0.044	–	0.005	-0.103	0.036
